Drawing on ChEMBL document CHEMBL1961873, “Compounds: GSK PKIS; Assays: Nanosyn kinase panel” (2012), this text covers inhibition for 13 molecules.

In assay [1] the target is Platelet-derived growth factor receptor beta (Homo sapiens) (UniProt P09619). The settings on record: at 1 µM.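 Also: each value is a mean percent inhibition.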
Assay [2] deals with Tyrosine-protein kinase FRK (Homo sapiens) (UniProt P42685). The conditions noted are these: at 0.1 µM.
Assay [3] shares this target. The settings on record: at 1 µM.
The target of assay [4] is Protein-tyrosine kinase 2-beta (Homo sapiens) (UniProt Q14289). The settings on record: at 0.1 µM.
Assay [5] has the same target. The conditions noted are these: at 1 µM.
Assay [6] has as its target Proto-oncogene tyrosine-protein kinase receptor Ret (Homo sapiens) (UniProt P07949). The settings on record: at 0.1 µM.
Assay [7] has the same target. The settings on record: at 1 µM.
Assay [8] has as its system Proto-oncogene tyrosine-protein kinase receptor Ret (Homo sapiens), P07949 [V804L]. The settings on record: at 0.1 µM.
For assay [9] the test system is unchanged. The settings on record: at 1 µM.
For assay [10], the system named is Proto-oncogene tyrosine-protein kinase receptor Ret (Homo sapiens), P07949 [Y791F]. The conditions noted are these: at 0.1 µM.
Sequence of Proto-oncogene tyrosine-protein kinase receptor Ret (Homo sapiens), P07949 [Y791F] (P07949 whole entry Y791F): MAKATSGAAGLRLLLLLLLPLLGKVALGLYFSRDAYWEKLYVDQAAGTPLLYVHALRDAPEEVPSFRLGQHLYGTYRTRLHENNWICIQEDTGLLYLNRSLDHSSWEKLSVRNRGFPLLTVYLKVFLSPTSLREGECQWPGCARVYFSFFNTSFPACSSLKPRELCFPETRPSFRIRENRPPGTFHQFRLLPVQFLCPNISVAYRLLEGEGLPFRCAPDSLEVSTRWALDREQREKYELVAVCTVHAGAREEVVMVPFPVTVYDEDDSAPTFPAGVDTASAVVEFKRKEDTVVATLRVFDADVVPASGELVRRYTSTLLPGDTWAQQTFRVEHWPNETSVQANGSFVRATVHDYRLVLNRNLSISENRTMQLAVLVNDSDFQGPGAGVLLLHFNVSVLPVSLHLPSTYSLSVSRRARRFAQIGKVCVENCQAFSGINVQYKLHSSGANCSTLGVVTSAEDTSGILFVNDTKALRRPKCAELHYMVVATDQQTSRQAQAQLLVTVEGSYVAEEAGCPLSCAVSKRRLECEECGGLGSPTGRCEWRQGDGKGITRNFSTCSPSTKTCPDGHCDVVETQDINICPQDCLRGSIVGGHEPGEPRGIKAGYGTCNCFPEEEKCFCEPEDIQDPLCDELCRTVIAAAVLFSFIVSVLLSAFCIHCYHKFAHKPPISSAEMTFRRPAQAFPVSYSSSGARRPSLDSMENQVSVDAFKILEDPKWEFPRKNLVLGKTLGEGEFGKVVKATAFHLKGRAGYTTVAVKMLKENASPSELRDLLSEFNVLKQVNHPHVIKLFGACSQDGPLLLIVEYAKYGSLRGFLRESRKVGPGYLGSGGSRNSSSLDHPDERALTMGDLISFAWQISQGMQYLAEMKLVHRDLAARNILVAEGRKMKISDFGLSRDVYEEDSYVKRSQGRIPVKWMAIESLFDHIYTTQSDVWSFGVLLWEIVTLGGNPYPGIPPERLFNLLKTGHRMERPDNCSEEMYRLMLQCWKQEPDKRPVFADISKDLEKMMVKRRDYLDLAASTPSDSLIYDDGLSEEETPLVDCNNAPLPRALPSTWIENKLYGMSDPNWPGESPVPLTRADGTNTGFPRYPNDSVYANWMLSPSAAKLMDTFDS
The test system is the same in assay [11]. The conditions noted are these: at 1 µM.
Assay [12] concerns the target Macrophage-stimulating protein receptor (Homo sapiens) (UniProt Q04912). The conditions noted are these: at 0.1 µM.
For assay [13] the target is unchanged. The conditions noted are these: at 1 µM.
Assay [14] deals with Proto-oncogene tyrosine-protein kinase ROS (Homo sapiens) (UniProt P08922). The settings on record: at 0.1 µM.
For assay [15] the target is unchanged. The settings on record: at 1 µM.
Assay [16] concerns the target Proto-oncogene tyrosine-protein kinase Src (Homo sapiens) (UniProt P12931). The settings on record: at 0.1 µM.
The target is the same in assay [17]. The settings on record: at 1 µM.
Assay [18] has as its target Tyrosine-protein kinase Srms (Homo sapiens) (UniProt Q9H3Y6). The settings on record: at 0.1 µM.
Assay [19] shares this target. The settings on record: at 1 µM.
Assay [20] concerns the target Tyrosine-protein kinase SYK (Homo sapiens) (UniProt P43405). The settings on record: at 0.1 µM.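 Also: reported percentages are mean inhibition values for SYK.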

One may read the inhibition as the change of the read-out against control, counted positive when it falls.

Sequence of Tyrosine-protein kinase FRK (Homo sapiens) (P42685 whole entry): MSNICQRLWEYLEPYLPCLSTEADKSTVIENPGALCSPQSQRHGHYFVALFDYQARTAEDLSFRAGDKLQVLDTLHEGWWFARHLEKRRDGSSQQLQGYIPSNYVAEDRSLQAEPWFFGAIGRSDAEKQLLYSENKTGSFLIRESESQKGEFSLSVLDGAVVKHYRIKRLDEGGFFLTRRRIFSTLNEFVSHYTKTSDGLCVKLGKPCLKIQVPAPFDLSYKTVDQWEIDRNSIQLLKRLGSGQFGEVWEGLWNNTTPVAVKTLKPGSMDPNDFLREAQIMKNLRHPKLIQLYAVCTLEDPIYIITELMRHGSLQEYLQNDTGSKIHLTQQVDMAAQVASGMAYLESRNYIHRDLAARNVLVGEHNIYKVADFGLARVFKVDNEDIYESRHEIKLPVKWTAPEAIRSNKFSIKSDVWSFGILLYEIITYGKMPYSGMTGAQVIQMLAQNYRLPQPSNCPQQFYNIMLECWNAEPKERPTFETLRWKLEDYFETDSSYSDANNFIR
Sequence of Macrophage-stimulating protein receptor (Homo sapiens) (Q04912 25-304 limits assumed): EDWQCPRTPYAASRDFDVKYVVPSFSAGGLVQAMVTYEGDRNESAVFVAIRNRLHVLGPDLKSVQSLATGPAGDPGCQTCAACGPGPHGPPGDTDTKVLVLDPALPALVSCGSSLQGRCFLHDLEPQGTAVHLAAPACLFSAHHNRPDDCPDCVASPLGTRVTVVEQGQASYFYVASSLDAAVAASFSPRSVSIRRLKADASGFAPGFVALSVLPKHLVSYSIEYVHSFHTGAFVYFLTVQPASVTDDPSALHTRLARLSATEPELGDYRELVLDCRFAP
Sequence of Macrophage-stimulating protein receptor (Homo sapiens) (Q04912 310-1400 limits assumed): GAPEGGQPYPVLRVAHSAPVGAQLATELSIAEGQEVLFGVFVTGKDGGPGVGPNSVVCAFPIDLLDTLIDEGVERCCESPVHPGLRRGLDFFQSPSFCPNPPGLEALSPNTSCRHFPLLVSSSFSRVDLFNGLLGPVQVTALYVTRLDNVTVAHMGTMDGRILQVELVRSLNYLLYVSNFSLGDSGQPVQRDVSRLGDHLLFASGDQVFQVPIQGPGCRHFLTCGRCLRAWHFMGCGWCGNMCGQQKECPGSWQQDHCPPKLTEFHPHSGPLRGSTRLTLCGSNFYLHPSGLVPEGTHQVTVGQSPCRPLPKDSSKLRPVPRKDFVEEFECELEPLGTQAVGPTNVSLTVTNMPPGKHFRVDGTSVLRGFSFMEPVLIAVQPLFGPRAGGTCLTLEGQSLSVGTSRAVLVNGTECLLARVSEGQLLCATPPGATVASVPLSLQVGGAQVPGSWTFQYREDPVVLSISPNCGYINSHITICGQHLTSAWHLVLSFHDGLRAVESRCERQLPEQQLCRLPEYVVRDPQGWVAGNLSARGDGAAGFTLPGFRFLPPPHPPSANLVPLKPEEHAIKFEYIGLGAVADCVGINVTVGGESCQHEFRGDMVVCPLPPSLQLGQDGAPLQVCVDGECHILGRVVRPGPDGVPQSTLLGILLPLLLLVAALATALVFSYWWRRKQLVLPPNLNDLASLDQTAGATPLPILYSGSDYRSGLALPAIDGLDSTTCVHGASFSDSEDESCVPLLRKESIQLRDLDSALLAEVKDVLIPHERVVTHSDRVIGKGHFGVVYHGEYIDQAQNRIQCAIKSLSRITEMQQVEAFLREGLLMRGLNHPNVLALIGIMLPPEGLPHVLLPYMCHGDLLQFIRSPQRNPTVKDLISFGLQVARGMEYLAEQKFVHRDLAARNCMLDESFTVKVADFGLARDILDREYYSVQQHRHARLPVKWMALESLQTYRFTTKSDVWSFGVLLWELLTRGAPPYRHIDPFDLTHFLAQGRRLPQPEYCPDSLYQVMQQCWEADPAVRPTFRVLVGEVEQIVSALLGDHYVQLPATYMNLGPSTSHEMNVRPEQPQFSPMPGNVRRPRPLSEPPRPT
Sequence of Platelet-derived growth factor receptor beta (Homo sapiens) (P09619 whole entry): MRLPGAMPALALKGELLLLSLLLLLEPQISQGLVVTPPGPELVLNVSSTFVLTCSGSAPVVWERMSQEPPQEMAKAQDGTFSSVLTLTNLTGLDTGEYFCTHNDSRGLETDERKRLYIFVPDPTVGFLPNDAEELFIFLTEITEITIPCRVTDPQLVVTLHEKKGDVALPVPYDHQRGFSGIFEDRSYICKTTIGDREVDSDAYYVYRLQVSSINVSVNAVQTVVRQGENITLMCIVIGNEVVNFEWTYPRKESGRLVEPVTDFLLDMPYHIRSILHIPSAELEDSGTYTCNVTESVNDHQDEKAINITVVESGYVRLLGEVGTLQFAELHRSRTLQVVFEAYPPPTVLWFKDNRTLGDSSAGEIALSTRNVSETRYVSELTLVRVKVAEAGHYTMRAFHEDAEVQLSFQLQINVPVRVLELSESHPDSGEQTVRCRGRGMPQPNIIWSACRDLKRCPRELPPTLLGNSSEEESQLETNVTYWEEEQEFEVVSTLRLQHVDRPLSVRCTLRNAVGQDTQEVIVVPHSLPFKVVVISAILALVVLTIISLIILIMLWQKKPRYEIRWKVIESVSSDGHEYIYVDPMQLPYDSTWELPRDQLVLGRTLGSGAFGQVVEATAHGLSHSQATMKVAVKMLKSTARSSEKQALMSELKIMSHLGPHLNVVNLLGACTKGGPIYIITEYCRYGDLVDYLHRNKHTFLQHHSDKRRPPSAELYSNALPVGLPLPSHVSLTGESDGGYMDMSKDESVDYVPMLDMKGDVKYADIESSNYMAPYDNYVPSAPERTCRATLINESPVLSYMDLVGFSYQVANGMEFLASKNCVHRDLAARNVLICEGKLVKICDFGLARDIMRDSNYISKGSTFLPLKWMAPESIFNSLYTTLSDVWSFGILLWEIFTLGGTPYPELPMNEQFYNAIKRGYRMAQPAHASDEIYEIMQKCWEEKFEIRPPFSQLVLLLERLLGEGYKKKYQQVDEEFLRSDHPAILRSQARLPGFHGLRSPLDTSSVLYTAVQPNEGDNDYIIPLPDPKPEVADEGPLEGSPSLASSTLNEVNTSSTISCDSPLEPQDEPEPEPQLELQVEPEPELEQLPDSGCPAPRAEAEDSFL
Sequence of Proto-oncogene tyrosine-protein kinase receptor Ret (Homo sapiens), P07949 [V804L] (P07949 whole entry V804L): as the sequence (P07949 whole entry Y791F) above, with F791Y, V804L counted along it
Sequence of Tyrosine-protein kinase Srms (Homo sapiens) (Q9H3Y6 whole entry): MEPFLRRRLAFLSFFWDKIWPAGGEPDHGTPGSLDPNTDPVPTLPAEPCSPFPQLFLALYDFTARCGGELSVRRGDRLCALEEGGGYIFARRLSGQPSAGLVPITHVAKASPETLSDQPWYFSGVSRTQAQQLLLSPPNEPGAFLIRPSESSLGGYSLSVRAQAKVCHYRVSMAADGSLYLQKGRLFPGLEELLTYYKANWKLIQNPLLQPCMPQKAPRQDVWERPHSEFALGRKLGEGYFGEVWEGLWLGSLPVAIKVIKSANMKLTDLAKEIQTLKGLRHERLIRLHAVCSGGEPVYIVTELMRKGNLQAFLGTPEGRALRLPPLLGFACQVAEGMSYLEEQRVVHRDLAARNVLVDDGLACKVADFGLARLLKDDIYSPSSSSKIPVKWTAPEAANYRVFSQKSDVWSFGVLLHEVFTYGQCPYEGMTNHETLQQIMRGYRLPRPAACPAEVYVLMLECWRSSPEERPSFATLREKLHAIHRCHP
Sequence of Proto-oncogene tyrosine-protein kinase receptor Ret (Homo sapiens) (P07949 whole entry): as the sequence (P07949 whole entry Y791F) above, with F791Y counted along it

For `O=C(Nc1n[nH]c2nc(-c3ccc(O)cc3)c(Br)cc12)C1CC1`, the inhibition in [1] came to 41.3%; in assay [2] it was 14.7%; in [3] it was 2.41%; in assay [4] it was 9.91%; in [5] it was 18.5%; in [6], 11.8%. For the same molecule, the inhibition was 28.1% in [7]; 5.98% in assay [8]; 21% in assay [9]; 12.1% in [10]; 36.3% in assay [11]; 2.95% in [12]. The inhibition in assay [13] is 6.19%; in [14] it was 5.89%; in assay [15], 11.1%; in assay [16] it was -2.92%; in assay [17], 20.3%; in assay [18], 2.23%. For the same molecule, the inhibition in assay [19] is 17%; in assay [20], -6.1%.

Take `COC(=O)Nc1nc2ccc(Sc3ccc(NC(=O)Nc4cc(C(F)(F)F)ccc4F)cc3)cc2[nH]1`: the inhibition was found to be 16.5% in [1]; 0.1% in assay [2]; 0.7% in assay [3]; 2.56% in assay [4]; 0.15% in assay [5]; 24.7% in assay [6]. Moreover, the inhibition in assay [7] is 74.1%; in assay [8], 9.72%; in assay [9], 58%; in assay [10], 23%; in [11], 73.9%; in assay [12] it was -5.81%. For the same molecule, the inhibition is -0.55% in assay [13]; -2.6% in [14]; 0.19% in [15]; 17.4% in assay [16]; 12.5% in assay [17]; 1.2% in assay [18]. For the same molecule, the inhibition in assay [19] was -0.15%; in assay [20], 0.25%.

For `NS(=O)(=O)c1ccc(Nc2cc(-c3ccc(O)c(F)c3)n[nH]2)cc1`, the inhibition in assay [1] is 53.4%; in assay [2] it was -1.68%; in [3], 0.93%; in assay [4], -2.28%; in assay [5], -1.9%; in assay [6], 11.3%. In addition, the inhibition in assay [7] is 55%; in [8], 10.6%; in [9], 47.6%; in [10] it was 14.1%; in assay [11], 55.5%; in [12] it was -1.82%. For the same molecule, the inhibition in [13] was 10.5%; in assay [14], 0.96%; in assay [15], 3.04%; in [16], -0.44%; in [17] it was 8.59%; in assay [18], -1.1%. In addition, the inhibition in assay [19] came to 1.72%; in assay [20] it was 3.87%.

For the molecule `N#Cc1ccc(Oc2nccc(-c3c(-c4ccc(F)cc4)ncn3C3CCNCC3)n2)cc1`, the inhibition in assay [1] was determined as 5.37%; in assay [2] it was 2.75%; in assay [3], 4.03%; in assay [4], 6.64%; in assay [5], 13.4%; in [6] it was 6.33%. In addition, the inhibition in [7] is 4.32%; in [8], 3.48%; in assay [9] it was 4.02%; in [10], 6.66%; in [11] it was 9.04%; in assay [12], 5.63%. Also, the inhibition in assay [13] was 4.9%; in assay [14] it was 5%; in assay [15] it was 7.93%; in assay [16], 7.01%; in assay [17] it was 6.12%; in assay [18], -3.21%. For the same molecule, the inhibition is -3.22% in assay [19] and -0.77% in assay [20].

Turning to `CCS(=O)(=O)c1ccc(OC)c(Nc2ncc(-c3ccccc3Cl)o2)c1`, the inhibition in assay [1] worked out at 28%; in assay [2], 0.68%; in assay [3] it was 4.99%; in assay [4], 6.54%; in assay [5], 45.2%; in [6], 4%. Besides, the inhibition in assay [7] is 8.62%; in [8] it was 3.06%; in [9], 21.2%; in assay [10], 2.23%; in [11], 9.6%; in assay [12] it was -3.54%. Besides, the inhibition in assay [13] was 8.49%; in assay [14], -1.24%; in assay [15] it was 4.38%; in [16], 4.44%; in assay [17] it was 23.4%; in assay [18] it was 2.76%. Further, the inhibition in assay [19] is 3.31%; in [20], -0.36%.

With `CN(c1ccc(NC(=O)Nc2c(Cl)cccc2Cl)cc1)c1ccnc(Nc2cccc(CS(C)(=O)=O)c2)n1`, the inhibition in assay [1] came to 77.7%; in assay [2] it was 3.86%; in assay [3], 14.5%; in [4], 55.1%; in assay [5] it was 29.7%; in assay [6], 23.8%. In addition, the inhibition in assay [7] was 48.6%; in [8], 13.2%; in assay [9], 41%; in [10], 24.4%; in assay [11] it was 64.8%; in assay [12] it was 68.8%. Also, the inhibition turned out to be 82.1% in assay [13]; 14.8% in [14]; 33.5% in assay [15]; 40.7% in assay [16]; 65.4% in [17]; 2.98% in [18]. Moreover, the inhibition in assay [19] is 3.99%; in [20], 2.77%.

As to `c1ccc(Oc2ccc(Nc3ncc(-c4ccccc4)o3)cc2)cc1`, the inhibition in assay [1] was 10.3%; in assay [2] it was -0.25%; in assay [3], 1.21%; in assay [4], 6.6%; in assay [5] it was 8.05%; in assay [6] it was 5.96%. The inhibition was determined as 3.49% in assay [7]; 4.18% in [8]; 6.54% in [9]; 5.06% in assay [10]; 6.74% in [11]; 4.82% in assay [12]. Besides, the inhibition in assay [13] was 2.2%; in assay [14], 4.48%; in assay [15] it was 5.71%; in [16], -4.51%; in assay [17] it was 3.93%; in [18], 0.57%. The inhibition in assay [19] is 1.29%; in [20], -7.24%.

`CS(=O)(=O)CCNCc1ccc(-c2ccc3ncnc(Nc4ccc(OCc5ccccc5)c(Br)c4)c3c2)o1`: the inhibition came to 7.34% in assay [1]; 2.64% in assay [2]; 3.25% in assay [3]; 3.86% in assay [4]; 10.1% in assay [5]; 7.14% in assay [6]. Further, the inhibition came out at 4.94% in assay [7]; 2.03% in assay [8]; 4.43% in [9]; 9.28% in assay [10]; 15.1% in assay [11]; 4.89% in [12]. The inhibition in assay [13] is 6.32%; in assay [14] it was 4.46%; in assay [15], 10.1%; in assay [16], 6.71%; in [17] it was 6.55%; in assay [18], -0.64%. The results for the inhibition in assay [19] and in [20] were 2.32% and -1.09%, respectively.

With `COc1cc(Nc2ncc3c(C)nc(-c4cccc(C(F)(F)F)c4)n3n2)cc(OC)c1OC`, the inhibition was 38% in assay [1]; 1.36% in [2]; 0.31% in assay [3]; 11.8% in assay [4]; 39.6% in assay [5]; 7.14% in [6]. Moreover, the inhibition in [7] was 39.1%; in [8] it was 16.7%; in assay [9], 57.4%; in assay [10], 8.01%; in [11] it was 31.8%; in [12], -0.28%. The inhibition in [13] was 6.04%; in assay [14] it was 6.64%; in [15] it was 10.5%; in assay [16], 22.6%; in assay [17], 74.4%; in assay [18], 1.58%. The inhibition in assay [19] was 0.29%; in [20], -1.19%.

Turning to `COc1ccc2cc(-c3c(-c4ccncc4)nc(-c4ccc([S+](C)[O-])cc4C)n3C)ccc2c1` (centres undefined), the inhibition in [1] was 5.35%; in assay [2], -0.28%; in assay [3], -0.05%; in [4], -4.54%; in assay [5], -2.74%; in [6] it was 2.66%. Besides, the inhibition in assay [7] was 22.2%; in assay [8] it was 1.07%; in assay [9], 2.78%; in [10], 2%; in assay [11], 28.3%; in assay [12] it was 3.56%. Besides, the inhibition in [13] is 4.22%; in [14], 2.09%; in assay [15], 6.31%; in assay [16], 2.64%; in [17], 3.54%; in [18], 1.97%. Further, the values for the inhibition in [19] and in assay [20] were 6.78% and -0.12%, respectively.

As to `CCS(=O)(=O)c1ccc(OC)c(Nc2ncc(-c3cccc(-c4ccccc4F)c3)o2)c1`, the inhibition in [1] turned out to be 63.6%; in assay [2] it was 0.61%; in [3], 11.7%; in assay [4] it was 7.79%; in assay [5], 0.8%; in assay [6], 15.4%. For the same molecule, the inhibition in assay [7] stood at 54.4%; in assay [8], 3.52%; in assay [9], 9.78%; in [10], 10.1%; in assay [11] it was 51.1%; in assay [12] it was 2.4%. Further, the inhibition in assay [13] came to 5.56%; in [14] it was 14.2%; in assay [15] it was 54.9%; in assay [16], 12.6%; in assay [17], 74.5%; in assay [18], 8.12%. Besides, the inhibition in assay [19] was 30.3%; in assay [20], -3.99%.

Turning to `CN(C)c1ccc2c(c1)/C(=C/Nc1ccc(S(N)(=O)=O)cc1)C(=O)N2`, the inhibition in assay [1] was 71.3%; in assay [2], 1.57%; in [3], 2.09%; in [4] it was 8.05%; in assay [5] it was 31.7%; in assay [6], 20.2%. For the same molecule, the inhibition was 51.5% in assay [7]; 12.5% in assay [8]; 51.1% in [9]; 11.2% in [10]; 47% in [11]; -0.09% in assay [12]. Moreover, the inhibition in [13] was 7.23%; in [14], 4.66%; in [15] it was 8.86%; in assay [16], -4.52%; in assay [17], 27.4%; in assay [18], 1.2%. The inhibition in [19] was found to be 3.48%.

With `COc1ccc2cc(-c3c(-c4ccncc4)nc(-c4ccc(S(C)(=O)=O)cc4C)n3C)ccc2c1`, the inhibition in assay [1] was 13.2%; in assay [2], 3.55%; in [3], 2.3%; in assay [4], 12.8%; in assay [5], 12.4%; in [6] it was 4.93%. For the same molecule, the inhibition was found to be 22.2% in assay [7]; 2.68% in [8]; 4.41% in assay [9]; 3.67% in assay [10]; 26.6% in assay [11]; 0.23% in assay [12]. For the same molecule, the inhibition in assay [13] was -0.19%; in assay [14] it was 6.07%; in assay [15], 8.9%; in assay [16] it was 3.38%; in assay [17], 11.2%; in [18] it was 1.11%. Moreover, the inhibition is 5.61% in [19] and 0.01% in assay [20].
